Assay results taken from PubChem BioAssay AID1259343 (VanderVen Lab, College of Veterinary Medicine, Cornell …, 2017).
Among all 6,200 compounds or so, about 2,900 (47%) were called active. So high a share suggests a set chosen from earlier hits. The list shows a part of the results. A number with no mark means an inactive call. Cut-off read from the data, not from the text of the source: active = inhibition above about 50%; inactive = the rest.

Test: Mycobacterium tuberculosis growth inhibition, primary screen (AID 1259343)
Conditions: inhibition: at 10 µM, hits give high values; outcome: 10 uM
In the case of `Cc1ccc(-c2csc(-c3ccc(O)cc3)n2)s1`, the inhibition is reported as 11.1%. For `c1ccc(-c2cc(NC3CCCC3)nc3ccccc23)cc1`, the inhibition was 67.7% (active). With `CCCCCCOc1ccc(C(=O)NNS(=O)(=O)c2ccc(C(=O)OC)cc2)cc1` the inhibition was 94.8% (active). In the case of `CCN1CCc2c(sc(NC(=O)C(C)(C)C)c2-c2nc3ccccc3s2)C1`, the inhibition is reported as 100% (active). With `S=c1[nH]c(-c2ccccc2)c(-c2ccccc2)[nH]1` the inhibition was 18.6%. With `Cc1[nH]nc(Nc2ccc(Cl)c(Cl)c2)c1[N+](=O)[O-]` the inhibition was 70.3% (active). `CN(Cc1ccc2nonc2c1)c1nccc(CCC(F)(F)F)n1` showed an inhibition of 31.6%. In the case of `Cc1ccc(C2=CCN(Cc3nc4ccsc4c(=O)[nH]3)CC2)cc1`, the inhibition is reported as 94.7% (active). For `O=C1CC(c2ccccc2)CC(=O)C1S(=O)c1ccc(Cl)cc1` (configuration not stated), the inhibition was 58.1% (active). Compound `Cc1cc(NC(=O)C23CC4CC(CC(C4)C2)C3)n(-c2nc(C)c(C)c(=O)[nH]2)n1` has an inhibition of 14.6%. For `CC(O)c1ccc(Oc2ccc(Br)cc2)cc1` (configuration not stated), the inhibition was 72.8% (active). With `N#Cc1ccc(CNc2cccc(Br)c2)c(F)c1` the inhibition was -12.4%. In the case of `CCOc1ccccc1OCCOc1ccccc1`, the inhibition is reported as 27.6%. In the case of `CC(C)(C)c1nc(CNC(=O)Cc2ccc(Cl)cc2)no1`, the inhibition is reported as 27.8%. Compound `O=S(=O)(Oc1ccc2ccccc2c1Cl)N1CCCCC1` has an inhibition of 0.9%. For `N#CCSc1nnc(-c2ccc3c(c2)OCO3)o1`, the inhibition was 97.5% (active). With `COc1ccc(CNc2ccc([N+](=O)[O-])cc2)cc1` the inhibition was 4.07%. For `Cc1ccc(CSc2nc(CC(=O)NCC(C)C)cs2)cc1`, the inhibition was 58.9% (active). In the case of `C=CCSc1nnc(NC(=O)c2cc(Br)ccc2Cl)s1`, the inhibition is reported as 9.41%. `CC(NC(=O)c1ccc(Br)o1)C12CC3CC(CC(C3)C1)C2` (configuration not stated) showed an inhibition of 0.12%. In the case of `Brc1cccc(N2CCC(CNc3ncccn3)C2)c1` (configuration not stated), the inhibition is reported as 90.2% (active). In the case of `COc1ccc2c(=O)c3c(=O)n(-c4ccccc4)c(C)nc3oc2c1`, the inhibition is reported as 12.6%. For `O=C(Nc1ccc(SC(F)F)cc1)c1ccc(-n2cncn2)cc1`, the inhibition was 52.4% (active). With `O=C(Nc1ccccc1)C1CSCN1S(=O)(=O)c1ccc(Cl)cc1C(F)(F)F` (configuration not stated) the inhibition was -4.72%. With `CCCCCC12CCC(CC(=O)O)(CC1)CC2` the inhibition was 70.4% (active). In the case of `c1ccc(-c2noc(CCCc3c[nH]c4ccccc34)n2)cc1`, the inhibition is reported as 71.6% (active). `Fc1cccc(CN2CCN(Cc3ccc(-c4ccccc4)nc3)CC2)c1` gave an inhibition of 27.7%. With `CSc1nsc(SCC2=NNC(=O)c3ccccc3O2)n1` the inhibition was 101% (active). Work on `O=C(CC1SC(=NCc2ccco2)NC1=O)Nc1ccc(OC(F)(F)F)cc1` (configuration not stated) yielded an inhibition of 21.7%. `O=c1c(Oc2ccccc2F)coc2cc(O)ccc12` gave an inhibition of 11.6%. In the case of `COc1ccc2c(c1)CC(c1nc(Cc3ccc(F)cc3)no1)CO2` (configuration not stated), the inhibition is reported as 63.1% (active). For `O=C(Nc1ccc(Oc2cccnc2)cc1)C1CCN(Cc2cc(Cl)ccc2O)CC1`, the inhibition was 77.8% (active). `CC1CCc2c(sc3nc(C(C)N4CCOCC4)[nH]c(=O)c23)C1` (configuration not stated) gave an inhibition of 49.6%. With `CCCCCCCCc1nc(=S)[nH][nH]1` the inhibition was 86.1% (active). Compound `O=C(Nc1ccc(Oc2ccccc2)cc1)C1=COCCO1` has an inhibition of 49.4%. `Cc1ccc(CSc2nc(CC(=O)O)cs2)cc1` gave an inhibition of 31.9%. For `N#Cc1nc(-c2ccc(COc3ccc(Cl)cc3)o2)oc1NCC1CCCO1` (configuration not stated), the inhibition was 46.9%. With `CCCc1nc(C(=O)N2C[C@H]3CC=CC[C@H]3C2)cs1` the inhibition was 58.6% (active). With `O=C(CCl)Nc1ccc(OC(F)F)c(Cl)c1` the inhibition was 86.6% (active). With `COC(=O)c1ccc(NC(=O)c2ccc(Br)o2)cc1` the inhibition was 83.8% (active). In the case of `Clc1cccc(N2CCN(c3nnnn3-c3ccccc3)CC2)c1`, the inhibition is reported as -17.8%. With `O=C(c1cc(COc2ccc(-n3cncn3)cc2)on1)N1CCCCO1` the inhibition was “inactive”. With `CCCc1cc(=O)[nH]c(-n2nc(C)cc2NC(=O)C(C)(C)CCl)n1` the inhibition was 102% (active). Compound `Cc1ccc(N2C(=O)N(CCOc3cccc(Br)c3)C(=O)C2C)cc1` (configuration not stated) has an inhibition of 27.6%. In the case of `CCc1nc2c(c(=O)c3ccccc3n2C)c(=O)n1CCc1ccccc1`, the inhibition is reported as -31.8%. With `COCCNC(=S)NN=Cc1cccs1` the inhibition was 38.1%. With `COCC(=O)Nc1nc2cc(C(F)(F)F)ccc2n1Cc1ccco1` the inhibition was 62.6% (active). For `O=C(O)c1sc(Cl)cc1/C=C\c1ccccc1`, the inhibition was 4.33%. With `CCc1c(C)nc(-n2nc(C)cc2NC(=O)c2cccc([N+](=O)[O-])c2)[nH]c1=O` the inhibition was 99.7% (active). For `O=[N+]([O-])c1ccc(NS(=O)(=O)Cc2ccccc2)cc1`, the inhibition was 73.9% (active). For `O=C(C=Cc1ccco1)NCc1ccc(F)cc1`, the inhibition was 72.3% (active). In the case of `O=S1(=O)CCN2N=C(SCc3ccc(Cl)cc3)SC2=N1`, the inhibition is reported as 2.87%. For `Cc1cccc(N2CCN(CCNc3cncc(Cl)n3)CC2)c1`, the inhibition was 86.1% (active). With `CN(C1CCCCC1)S(=O)(=O)NC1COc2ccccc21` (configuration not stated) the inhibition was 37.8%. With `COc1ccc(OCCCCOc2ccc(Br)cc2)cc1` the inhibition was 81.2% (active). For `CC(C)Oc1ccc(CNC(=O)c2cc(Cl)ccc2F)cn1`, the inhibition was -0.38%. For `CCCc1cc(=O)[nH]c(-n2nc(C)cc2NC(=O)C(CC)c2ccccc2)n1` (configuration not stated), the inhibition was 102% (active). `O=C(CNc1ccc2c(c1)OC(F)(F)O2)N1CCc2sccc2C1` gave an inhibition of -40%. For `O=C(NC(=S)Nc1cc(Cl)c(Cl)cc1Cl)C1CC1`, the inhibition was 82.6% (active). In the case of `O=C(Nc1nc(-c2ccc(Br)cc2)cs1)c1cc(Cl)ccc1[N+](=O)[O-]`, the inhibition is reported as 94.8% (active). With `CCOC(=O)c1c(C)[nH]c(C(=O)CSc2ncn[nH]2)c1C` the inhibition was -1.94%. For `COc1ccc(Cl)cc1NC(=O)c1ccc2c(c1)OCCCO2`, the inhibition was 29.1%. In the case of `Cc1cc(Cl)cc2sc(N(CCCn3ccnc3)C(=O)/C=C/c3cccs3)nc12`, the inhibition is reported as 75.5% (active). `Cc1cccc(Cn2nc(-c3ccc(Br)cc3)ccc2=O)c1` showed an inhibition of 24.7%. Compound `C=CCn1c(SCC(=O)NC(=O)NC)nnc1-c1ccncc1` has an inhibition of -1.24%. With `CC(c1nnc(-c2ccccc2)o1)N(C)CC12CC3CC(CC(C3)C1)C2` (configuration not stated) the inhibition was -23%. `COCc1ccccc1CNC(=O)CN1CCC(C)Sc2ccccc21` (configuration not stated) showed an inhibition of -20.7%. In the case of `S=c1ccss1`, the inhibition is reported as 101% (active). With `CCc1cc(=O)[nH]c(-n2nc(C)cc2NC(=O)c2ccc3ccccc3c2)n1` the inhibition was 101% (active). Compound `c1ccc(Nc2ccc(OCc3nn[nH]n3)cc2)cc1` has an inhibition of 10.5%. Work on `Cc1ccc(C)c2c3c([nH]c12)-c1nonc1CC3` yielded an inhibition of 34.5%. For `O=c1c(Cl)c(N2CCN(c3ccccc3)CC2)cnn1Cc1ccccc1Cl`, the inhibition was 17.9%. For `O=C(CCOc1ccccc1)NC12CC3CC(CC(C3)C1)C2`, the inhibition was 87.8% (active). In the case of `Cc1nc(-n2nc(-c3cccs3)cc2NC(=O)CCC2CCCC2)[nH]c(=O)c1C`, the inhibition is reported as 101% (active). Compound `CC(C)CN(CC(=O)Nc1cc(C(C)(C)C)nn1-c1ccc(Cl)c(Cl)c1)C(=O)Nc1ccc(C(F)(F)F)cc1` has an inhibition of 38.3%. In the case of `CN(Cc1ccc(O)cc1)C(=O)C1=NOC(c2ccccc2)C1` (configuration not stated), the inhibition is reported as 66.5% (active). In the case of `CCC1CCc2sc(C(=O)O)cc2C1` (configuration not stated), the inhibition is reported as 85.9% (active). Compound `O=S(=O)(Nc1ccc2c(c1)CCC2)c1ccc(F)cc1` has an inhibition of -4.64%. `CCCc1cc(=O)[nH]c(SCCOc2ccc(OCC)cc2)n1` gave an inhibition of -6.11%. For `Cc1ccsc1C=NNc1ncnc2sc(C)c(C)c12`, the inhibition was 66.9% (active). In the case of `Cc1ccc(CNC(=O)c2c(O)nc3sccn3c2=O)cc1`, the inhibition is reported as 74.4% (active). For `CC1SC(=S)NN1c1ccccc1` (configuration not stated), the inhibition was 92.6% (active). For `CC(C)Oc1ccc(C(=O)NCc2cccs2)cc1`, the inhibition was 34.9%. `CCCc1ccc(C(O)c2ncc(-c3ccccc3F)[nH]2)cc1` (configuration not stated) gave an inhibition of 21.1%. With `COc1ccc(C(=O)N(C)c2nnc(C34CC5CC(CC(C5)C3)C4)s2)c(OC)c1` the inhibition was 29.9%. With `CCOc1ccc(-c2nnc(SCC#N)o2)cc1` the inhibition was -18%. In the case of `COc1ccc(Nc2ncc([N+](=O)[O-])cc2[N+](=O)[O-])cc1`, the inhibition is reported as “inactive”. Compound `Clc1ccc(OCCOCCOc2ccc(Cl)cc2)cc1` has an inhibition of 21.3%. Work on `Cc1ccc(Cl)cc1Nc1ncccc1C(=O)N[C@H]1C[C@H]2CC[C@@H]1C2` yielded an inhibition of 9.89%. For `CCNC(=O)NC(=O)CSc1nnc(Nc2ccc(C(C)C)cc2)s1`, the inhibition was 85% (active). For `CC(C)(C)c1cc(=O)n2[nH]cc(-c3ccc(Cl)cc3)c2n1`, the inhibition was 32.1%. For `COC(=O)CC(=O)N1CCC(Cc2ccc(-c3ccccc3)cc2)CC1`, the inhibition was 87% (active). In the case of `Cc1ccc(CSc2nc(CC(=O)NCc3ccco3)cs2)cc1`, the inhibition is reported as 90.2% (active). In the case of `COC(=O)c1sc(NC(=O)CCCl)c(C(=O)OC)c1C`, the inhibition is reported as 101% (active). `NC(=O)C(c1ccc(F)cc1)N1CCOC(c2ccc(F)cc2)C1` (configuration not stated) showed an inhibition of -5.29%. Work on `COc1ccc(C23CC4CC(CC(C(=O)O)(C4)C2)C3)c(F)c1` yielded an inhibition of 21.2%. `C=CCn1c(-c2cc3c(s2)CCC(CC)C3)n[nH]c1=S` (configuration not stated) gave an inhibition of 3.05%.
